According to PubChem BioAssay (Tox21):
Results filed as inconclusive are left out. The source made the active and inactive calls. Unless noted, calls follow the shape of the dose curve; as a rule, active = well fitted curve in the direction sought with a large enough effect in the repeat runs; inconclusive = weak or mixed curves; inactive = no such curve, though single readings can be large; an effect the other way counts as inactive or inconclusive.

Key:
[1] = qHTS RealTime-Glo MT Cell Viability Assay in HepG2 cells - 16 hour (AID 1224885); also: nearly all actives have a fitted effect of over 50% in size
How it was run: (§1)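 Real-time, nonlytic viability: 600 HepG2 cells/well mixed with NanoLuc enzyme plus prosubstrate; 5 h settle, compound (DMSO) added by pintool; luminescence monitored over 40 h at 37 C.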

[2] = qHTS RealTime-Glo MT Cell Viability Assay in HEK293 cells - 24 hour (AID 1224886); also: nearly all actives have a fitted effect of over 50% in size; also: potency is read from the fitted curve at half-maximal effect; as to activity change, negative = cytotoxicity: top concentration of the series differs between compounds
How it was run: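 Cells + reagent dispensed (600 cells/well, HEK293) → 5 h at 37 C/5% CO2 → 23 nL compound in DMSO pinned → 40 h at 37 C → luminescence read at 0, 8, 16, 24, 32, 40 h.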

[3] = qHTS RealTime-Glo MT Cell Viability Assay in HEK293 cells - 8 hour (AID 1224887); also: nearly all actives have a fitted effect of over 50% in size; also: potency is read from the fitted curve at half-maximal effect; as to activity change, negative = cytotoxicity: top concentration of the series differs between compounds
How it was run: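 Tox21 screen in HEK293 using RealTime-Glo MT chemistry, with cells and reagent co-dispensed. Luminescence proportional to viable cell number was captured at intervals during 40 h compound exposure at 37 C.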

[4] = A CellTox Green Cytotoxicity Assay to monitor cytotoxicity in HEK293 cells - 16 hour (AID 1224888); also: nearly all actives have a fitted effect of over 35% in size
How it was run: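 Seeding of HEK293 cells together with cytotoxicity dye preceded a 5 h incubation at 37 C/5% CO2. Test compounds in DMSO were then added and fluorescence monitored across 40 h.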

[5] = qHTS RealTime-Glo MT Cell Viability Assay in HepG2 cells - 0 hour (AID 1224889); also: nearly all actives have a fitted effect of over 50% in size
How it was run: as §1

[6] = A CellTox Green Cytotoxicity Assay to monitor cytotoxicity in HepG2 cells - 8 hour (AID 1224890); also: nearly all actives have a fitted effect of over 45% in size; also: potency is read from the fitted curve at half-maximal effect
How it was run: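 Nonlytic assay: viable cells exclude the dye, so fluorescence scales with cell death. HepG2 at 600 cells/well, compounds added after 5 h, signal read across 40 h.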

[7] = qHTS assay to identify small molecule antagonists of the estrogen receptor alpha (ER-alpha) signaling pathway using the BG1 cell line in the presence of 0.1 nM 17-beta-estradiol - cell viability counter screen (AID 1259241); also: nearly all actives have a fitted effect of over 40% in size
How it was run: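 Measures cytotoxicity alongside the ER-alpha antagonist readout: VM7Luc4E2 cells, charcoal-stripped serum, 0.1 nM 17beta-estradiol final, 22 hr compound incubation at 37C, CellTiter-Fluor fluorescence.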

[8] = qHTS assay to identify small molecule antagonists of the androgen receptor (AR) signaling pathway using the MDA cell line in the presence of 0.5 nM R1881 - cell viability counter screen (AID 1259242); also: nearly all actives have a fitted effect of over 45% in size
How it was run: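 R1881 at 0.5 nM final stimulated MDA-kb2 cells during 16 hr compound treatment at 37C. Cytotoxicity read: CellTiter-Fluor fluorescence after 30 min.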

[9] = qHTS assay to identify small molecule HDAC inhibitors (AID 1259364);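 also: wild-type HCT-116 cells with endogenous class I/II HDAC activity; top concentration of the series differs between compounds; nearly all actives have a fitted effect of over 45% in size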
How it was run: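 Relative class I and II HDAC activity is taken from the luminogenic signal in HCT-116 cells, with compound exposure 2 hr and reagent development 30 min at room temperature.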

[10] = qHTS assay to identify small molecule HDAC inhibitors - cell viability counter screen (AID 1259365)
How it was run: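 Following a 2hr exposure of overnight-plated wild-type HCT-116 cells to DMSO-delivered compounds, CellTiter-Glo was added and luminescence recorded after 30min at room temperature.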

[11] = qHTS assay to identify small molecule agonists of the sonic hedgehog signaling (Shh) pathway - cell viability counter screen (AID 1259366); also: nearly all actives have a fitted effect of over 50% in size
How it was run: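 After a 4hr attachment at 37C, NIH/3T3 cells bearing an integrated Gli1-driven luciferase reporter were dosed with compounds. Treatment lasted 24hr, with the final hour including CellTiter-Fluor for a fluorescence viability measurement.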

[12] = qHTS assay to identify small molecule antagonists of the sonic hedgehog signaling (Shh) pathway - cell viability counter screen (AID 1259367); also: nearly all actives have a fitted effect of over 55% in size
How it was run: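 Cells: 3T3 Gli1-Luc, 2,000/well, 4 hr pre-incubation. Compounds in DMSO, then conditioned medium. Incubation 24 hr, 37C, 5% CO2. CellTiter-Fluor at 23 hr, 1 hr, fluorescence.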

[13] = target: Androgen receptor (Homo sapiens) (UniProt P10275); assay: qHTS assay to identify small molecule antagonists of the androgen receptor (AR) signaling pathway using the MDA cell line in the presence of 0.5 nM R1881 (AID 1259243); also: nearly all actives have a fitted effect of over 50% in size
How it was run: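 We exposed MDA-kb2 cells to compounds under 0.5 nM R1881 stimulation for 16 hr at 37C and quantified MMTV-driven luciferase by luminescence.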

[14] = target: Estrogen receptor (Homo sapiens) (UniProt P03372); assay: qHTS assay to identify small molecule antagonists of the estrogen receptor alpha (ER-alpha) signaling pathway using the BG1 cell line in the presence of 0.1 nM 17-beta-estradiol (AID 1259244); also: nearly all actives have a fitted effect of over 50% in size
How it was run: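 VM7Luc4E2; 4xERE-luciferase; 0.1 nM E2 final; 22 h co-incubation, 37C; ONE-Glo luminescence after 30 min at room temperature.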

[15] = qHTS assay to identify small molecule agonists of the sonic hedgehog signaling (Shh) pathway (AID 1259368; calls by dose curve;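 also: NIH/3T3-derived 3T3Gli1-Luc cells carrying a stable Gli1-driven firefly luciferase reporter; series mostly up to about 92 µM; nearly all actives have a fitted effect of over 15% in size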)
How it was run: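 Mouse fibroblast (NIH/3T3) reporter cells with stably integrated Gli1-Luc were treated 24 hr with compound; firefly luciferase luminescence served as the read-out.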

[16] = qHTS assay to identify small molecule antagonists of the sonic hedgehog signaling (Shh) pathway (AID 1259369; calls by dose curve; also: nearly all actives have a fitted effect of over 45% in size)
How it was run: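 Conditioned medium drives Shh signalling in 3T3Gli1-Luc cells; compounds in DMSO co-applied, 24hr at 37 C, then luciferase luminescence.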

[17] = qHTS assay to identify small molecule agonists of the androgen receptor (AR) signaling pathway in the presence of an antagonist - cell viability counter screen (AID 1259379);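 also: MDA-kb2 human breast cancer cells carrying an MMTV luciferase reporter; series mostly up to about 92 µM; nearly all actives have a fitted effect of over 25% in size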
How it was run: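 A CellTiter-Fluor read-out measured viability of MDA-kb2 reporter cells (MMTV promoter with AR and GR response elements). Treatment: nilutamide 3.0uM final with compounds at 15 concentrations, 16 hr, 37C, 0% CO2.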

[18] = target: Estrogen receptor beta (Homo sapiens) (UniProt Q92731); assay: qHTS assay to identify small molecule antagonists of the estrogen receptor beta (ER-beta) signaling pathway (AID 1259378; active = well fitted inhibition curve with a large enough effect in the signal ratio in the repeat runs, not every such curve was filed as active; the % refers to the signal ratio)
How it was run: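 Antagonist mode: compounds added to beta-lactamase reporter HEK293T ER-beta-UAS cells stimulated with E2 (1nM final), 16 hr at 37C. LiveBLAzer B/G FRET substrate, 2 hours room temperature, fluorescence read-out.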

[19] = qHTS assay to identify small molecule phospholipidosis (PLD) inducers (AID 1259344; active = well fitted curve in the direction sought with a large enough effect; an effect the other way counts as inactive or inconclusive)
How it was run: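 Phospholipidosis is scored by imaging LipidTOX-stained pits in HepG2 cells exposed to compound for 24 h at 37 C; pit counts and integrated intensities per well and per cell serve as outputs.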

[20] = target: Estrogen receptor beta (Homo sapiens) (UniProt Q92731); assay: qHTS assay to identify small molecule agonists of the estrogen receptor beta (ER-beta) signaling pathway (AID 1259377; active = well fitted activation curve with a large enough effect in the signal ratio in the repeat runs, not every such curve was filed as active; the % refers to the signal ratio)
How it was run: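 In HEK293T cells bearing a UAS-beta-lactamase reporter under ER-beta control, DMSO-delivered compounds were incubated for 16 hr at 37C. Activity was detected as fluorescence 2 hours after LiveBLAzer B/G FRET substrate addition.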
% is scaled to controls: 0 for no effect and ±100 for the full control effect.

Sequence of Estrogen receptor beta (Homo sapiens) (Q92731 whole entry, looked up): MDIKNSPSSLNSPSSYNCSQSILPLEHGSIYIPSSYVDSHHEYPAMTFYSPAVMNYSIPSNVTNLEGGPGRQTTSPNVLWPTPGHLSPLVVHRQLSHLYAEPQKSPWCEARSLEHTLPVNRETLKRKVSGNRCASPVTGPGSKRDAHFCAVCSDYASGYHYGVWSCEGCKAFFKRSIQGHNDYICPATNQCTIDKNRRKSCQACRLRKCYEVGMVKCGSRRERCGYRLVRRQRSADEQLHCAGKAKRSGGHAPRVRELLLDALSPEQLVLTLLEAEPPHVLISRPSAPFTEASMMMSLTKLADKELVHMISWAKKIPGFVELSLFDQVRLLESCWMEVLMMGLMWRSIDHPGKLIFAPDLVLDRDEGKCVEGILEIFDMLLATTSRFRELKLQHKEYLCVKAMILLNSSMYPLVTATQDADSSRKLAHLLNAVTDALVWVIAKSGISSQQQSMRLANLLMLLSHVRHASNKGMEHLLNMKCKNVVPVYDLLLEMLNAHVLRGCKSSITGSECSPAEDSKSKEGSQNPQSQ
Sequence of Estrogen receptor (Homo sapiens) (P03372 whole entry, looked up): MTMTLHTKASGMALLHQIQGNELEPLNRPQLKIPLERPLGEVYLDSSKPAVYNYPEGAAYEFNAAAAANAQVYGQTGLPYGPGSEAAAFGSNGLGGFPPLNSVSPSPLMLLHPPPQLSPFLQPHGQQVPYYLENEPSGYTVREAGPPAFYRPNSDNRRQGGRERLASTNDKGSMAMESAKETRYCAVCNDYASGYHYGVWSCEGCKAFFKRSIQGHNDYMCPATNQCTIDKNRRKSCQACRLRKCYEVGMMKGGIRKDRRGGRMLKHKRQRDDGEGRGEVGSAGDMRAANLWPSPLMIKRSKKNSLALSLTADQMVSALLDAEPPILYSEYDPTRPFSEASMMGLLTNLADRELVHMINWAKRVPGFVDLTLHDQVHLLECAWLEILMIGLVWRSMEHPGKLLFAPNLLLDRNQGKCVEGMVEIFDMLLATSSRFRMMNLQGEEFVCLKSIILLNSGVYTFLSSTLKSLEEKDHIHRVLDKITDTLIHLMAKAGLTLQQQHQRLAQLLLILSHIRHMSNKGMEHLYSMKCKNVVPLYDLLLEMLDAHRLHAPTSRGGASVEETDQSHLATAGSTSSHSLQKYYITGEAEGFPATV
Sequence of Androgen receptor (Homo sapiens) (P10275 whole entry, looked up): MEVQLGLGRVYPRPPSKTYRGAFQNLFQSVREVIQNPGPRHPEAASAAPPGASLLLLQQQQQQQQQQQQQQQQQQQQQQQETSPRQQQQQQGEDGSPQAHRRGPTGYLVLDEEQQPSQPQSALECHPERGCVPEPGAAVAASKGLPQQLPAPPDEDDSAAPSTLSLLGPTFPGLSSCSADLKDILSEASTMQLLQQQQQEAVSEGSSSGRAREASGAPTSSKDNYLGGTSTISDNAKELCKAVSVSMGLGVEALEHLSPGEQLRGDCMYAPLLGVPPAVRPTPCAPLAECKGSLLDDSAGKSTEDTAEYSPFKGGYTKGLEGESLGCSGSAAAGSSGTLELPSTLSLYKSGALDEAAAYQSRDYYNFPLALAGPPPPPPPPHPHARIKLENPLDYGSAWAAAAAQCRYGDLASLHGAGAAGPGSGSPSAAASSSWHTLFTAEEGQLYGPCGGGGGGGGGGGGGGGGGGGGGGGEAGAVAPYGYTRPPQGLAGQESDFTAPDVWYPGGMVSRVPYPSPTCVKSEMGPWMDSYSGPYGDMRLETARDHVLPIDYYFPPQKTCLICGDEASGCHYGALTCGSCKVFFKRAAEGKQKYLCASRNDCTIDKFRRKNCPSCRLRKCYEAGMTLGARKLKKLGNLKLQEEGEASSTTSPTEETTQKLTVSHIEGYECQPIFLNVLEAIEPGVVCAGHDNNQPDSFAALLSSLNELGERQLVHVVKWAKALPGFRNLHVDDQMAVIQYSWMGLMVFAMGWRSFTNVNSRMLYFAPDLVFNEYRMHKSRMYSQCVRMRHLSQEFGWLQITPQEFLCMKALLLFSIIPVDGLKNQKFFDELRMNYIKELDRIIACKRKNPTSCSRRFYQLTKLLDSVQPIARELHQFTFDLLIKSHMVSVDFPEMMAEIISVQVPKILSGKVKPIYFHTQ

C=C[Si](C)(C)Cl
inactive: activity change, negative = cytotoxic [1] -9.49% [at 6.97 µM] | activity change, negative = cytotoxicity [2] -3.65% [at 6.97 µM] | activity change, negative = cytotoxicity [3] -4.42% [at 6.97 µM] | activity change [4] -2.03% [at 6.97 µM, hits give high values] | activity change, negative = cytotoxicity [5] -16.4% [at 6.97 µM] | cytotoxicity increase [6] -7.78% [at 6.97 µM] | activity change, negative = cytotoxicity [7] -11.6% [at 8.39 µM] | viability change, negative = cytotoxic [8] 0.0065% [at 8.39 µM] | activity change, negative = inhibition [9] 3.64% [at 8.39 µM] | activity change, negative = cytotoxicity [10] -0.871% [at 8.39 µM] | viability change, negative = cytotoxic [11] 9.73% [at 8.39 µM] | viability change, negative = cytotoxic [12] -1.01% [at 8.39 µM]

CCOc1nc(F)cc2nc(S(=O)(=O)Nc3c(Cl)cccc3C(=O)OC)nn12
inactive: Potency [1] | Potency [2] | Potency [3] | Potency [4] | Potency [5] | Potency [6] | Potency [8] | Potency [13] | Potency [14] | Potency [10] | Potency [11] | Potency [12] | Potency [15] | Potency [16] | Potency [17]

COc1cc(C(C)C)ccc1C
inactive: activity change, negative = cytotoxic [1] -0.349% [at 15.8 µM] | activity change, negative = cytotoxicity [2] 0.818% [at 15.8 µM] | activity change, negative = cytotoxicity [3] 1.54% [at 15.8 µM] | activity change [4] -2.08% [at 15.8 µM, hits give high values] | activity change, negative = cytotoxicity [5] -5.12% [at 15.8 µM] | cytotoxicity increase [6] -11.9% [at 15.8 µM] | viability change, negative = cytotoxic [8] 0.996% [at 19 µM] | activity, negative = inhibition [13] -0.285% [at 19 µM] | activity change, negative = inhibition [9] 3.05% [at 19 µM] | activity change, negative = cytotoxicity [10] 0.521% [at 19 µM] | viability change, negative = cytotoxic [11] 0.547% [at 19 µM] | viability change, negative = cytotoxic [12] 0.176% [at 19 µM] | activity change [15] 1.1% [at 18.9 µM, hits give high values] | activity change, negative = inhibition [16] -24.4% [at 19 µM] | activity, negative = inhibition [18] -9.09% [at 19 µM] | activity change, negative = cytotoxicity [17] 2.05% [at 19 µM]

c1ccc(-c2ccc(C(c3ccccc3)n3ccnc3)cc2)cc1 (stereo not given)
inactive: Potency [1] | Potency [4] | Potency [5] | Potency [6] | Potency [7] | Potency [8] | Potency [14] | Potency [19] | Potency [9] | Potency [10] | Potency [11] | Potency [12] | Potency [15] | Potency [17]
active: Potency [2] 30.1 µM

CC(c1cc(C(C)(C)C)cc(C(C)(C)C)c1O)c1cc(C(C)(C)C)cc(C(C)(C)C)c1O
inactive: Potency [1] | Potency [3] | Potency [4] | Potency [5] | Potency [6] | Potency [7] | Potency [8] | Potency [14] | Potency [9] | Potency [10] | Potency [11] | Potency [12] | Potency [15] | Potency [16] | Potency [18] | Potency [17]

O=C1CCC(=O)N1
inactive: Potency [1] | Potency [4] | Potency [5] | Potency [6] | Potency [7] | Potency [8] | Potency [13] | Potency [14] | Potency [9] | Potency [10] | Potency [11] | Potency [12] | Potency [15] | Potency [16] | outcome [20] | Potency [18] | Potency [17]

Oc1ccc(Cl)cc1C1CCCC1
active: Potency [3] 27.5 µM | Potency [6] 49 µM
inactive: Potency [1] | Potency [5] | Potency [7] | Potency [8] | Potency [14] | Potency [9] | Potency [10] | Potency [11] | Potency [12] | Potency [15] | outcome [20] | Potency [17]
